Compound activity deposited in PubChem by National Center for Advancing Translational Sciences (NCATS).
VP16 counter: inhibits Gal4-VP16 luciferase reporter, ROR gamma counter-screen; 310,000 tested, 3.5% active; Drosophila S2 Gal4-VP16 UAS-luciferase, luminescence, 20 h; Potency, µM (top dose mostly 53.6 µM), for inactives: top-dose activity, negative = inhibition, usual class: inhibitors;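 also: Gal4-VP16 expression switched on by copper sulfate through the metallothionein promoter; potency is read from the fitted curve at half-maximal effect; nearly all actives have a fitted effect of over 50% in size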
TSHR antagonist: antagonists of human thyroid stimulating hormone receptor. P16473. TSHR-expressing cells, TSH-stimulated cAMP HTRF, 2 h; stronger effect = lower value. activity change, negative = inhibition, % at 11.5 µM. 330,000 tested, 0.2% active. AID 504810;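 active = activity change below a set negative limit, meaning inhibition stronger than a set level, cut at about -70% in these data; inconclusive = activity change between two set negative limits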
Target sequence (P16473 whole entry, looked up): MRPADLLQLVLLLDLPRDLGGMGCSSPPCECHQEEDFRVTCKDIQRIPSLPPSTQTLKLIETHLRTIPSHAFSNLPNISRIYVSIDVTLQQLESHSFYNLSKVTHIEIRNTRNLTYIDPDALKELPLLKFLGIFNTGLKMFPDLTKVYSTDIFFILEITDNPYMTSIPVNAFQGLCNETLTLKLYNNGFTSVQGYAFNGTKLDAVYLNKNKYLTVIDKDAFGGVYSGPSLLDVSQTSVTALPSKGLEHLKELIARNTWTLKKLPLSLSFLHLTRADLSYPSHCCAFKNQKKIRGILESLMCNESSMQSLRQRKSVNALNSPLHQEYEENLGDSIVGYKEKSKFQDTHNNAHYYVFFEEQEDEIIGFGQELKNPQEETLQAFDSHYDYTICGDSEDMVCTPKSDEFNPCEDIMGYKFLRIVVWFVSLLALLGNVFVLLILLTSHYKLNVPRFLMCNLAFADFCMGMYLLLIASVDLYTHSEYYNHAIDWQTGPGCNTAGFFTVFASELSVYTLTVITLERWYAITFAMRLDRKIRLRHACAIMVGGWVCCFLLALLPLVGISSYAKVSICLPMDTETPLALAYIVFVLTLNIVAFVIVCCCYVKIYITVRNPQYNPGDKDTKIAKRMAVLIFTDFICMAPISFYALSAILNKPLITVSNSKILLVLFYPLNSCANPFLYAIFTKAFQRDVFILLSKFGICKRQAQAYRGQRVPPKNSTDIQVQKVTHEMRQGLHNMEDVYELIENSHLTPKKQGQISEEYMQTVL
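Cell-based HTRF cAMP assay; TSHR cells + compound, TSH EC80 (4nM final), 2 h, 37 deg C. Lysis with anti-cAMP cryptate and cAMP-d2, 30 min RT, read 665/620 nm.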
FBPA coupling cs: inhibits coupling enzyme system, counter-screen for aldolase hits. coupling enzyme system counterscreen, AmpLite Red fluorescence. activity change, negative = inhibition, % at 58.2 µM, hits read low. 290,000 tested, 0.67% active; in the data active = activity change below about -30%
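Counterscreen lacking aldolase: glyceraldehyde-3-phosphate coupling-enzyme reagent preincubated 10 min at RT with compound (at 57.5 uM final), then substrate/coupling system with AmpLite Red added; fluorescence read at 525/598 nm after 20 min RT.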
ELG1 repair inh: inhibitors of ELG1-dependent DNA repair in HEK293T cells; 330,000 tested, 2.3% active; Potency, µM (highest dose often 46.1 µM), without a hit: at the top dose activity change, negative = inhibition, most hits filed as inhibitors; HEK293T ELG1-luciferase reporter, luminescence, 16 h; DNA damage induced by 5-fluorouridine; also: potency is read from the fitted curve at half-maximal effect; nearly all actives have a fitted effect of over 55% in size
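5-Fluorouridine DNA damage + compound/DMSO, 2,000 cells/well, 16 h, 37 °C/5% CO2. ONE-Glo, 30 min RT, luminescence. Readout = decrease in reporter signal.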
RORg inh: ROR gamma (mouse) transcription inhibition; Drosophila S2 Gal4-RORgamma UAS-luciferase reporter, 20 h; Potency, µM (doses to about 53.6 µM), for the others: at the top dose activity change, negative = inhibition, actives largely listed as inhibitors; 310,000 tested, 5.4% active; also: potency is read from the fitted curve at half-maximal effect; nearly all actives have a fitted effect of over 60% in size
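Drosophila S2 cells stably expressing Gal4-DBD/mouse RORγ fusion under metallothionein promoter plus UAS-luciferase; compound 1 h, then 700 uM CuSO4 induction for 20 h at ambient temperature; inhibition read as reduced luminescence.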
Numbers without * were called inactive; u = inconclusive; x = no result shown; [ ] = dose if it differs, or a comment. The list is not random: actives were taken first. Their share in the collection is about 8%. Unless noted, calls follow the shape of the dose curve; as a rule, active = well fitted curve in the direction sought with a large enough effect; inconclusive = small, poorly fitted or top-dose-only effect, or another doubt; inactive = no such curve, though single readings can be large; an effect the other way counts as inactive or inconclusive. % is scaled to controls: 0 for no effect and ±100 for the full control effect.

SMILES	VP16 counter	TSHR antagonist	FBPA coupling cs	ELG1 repair inh	RORg inh
CCCCN(CC)S(=O)(=O)c1ccc(C(=O)Nc2nnc(-c3ccccc3Cl)o2)cc1	0.79µM*	-7	18	u	u
O=C(CCCCCN1C(=O)c2cccc3cccc(c23)C1=O)NO	-11%	x	1	x	u
CC(C)(C)C1(O)CC(C(F)(F)F)=NN1C(=O)CCCc1ccccc1 (stereo not given)	-16%	-7	-1	-5%	14%
O=C(Nc1nccs1)c1cc2c(s1)-c1ccccc1OC2	4.5µM*	-15	-1	u	5µM*
CC(C)CCN(C(=O)c1ccc(Br)cc1)c1c(N)n(Cc2ccccc2)c(=O)[nH]c1=O	x	9	x	-3%	x
C/C(=N\Nc1ncnc2sc(C)c(C)c12)c1ccccn1	0.79µM*	-2	0	u	0.4µM*
Cn1nnc(NC(=S)NC(=O)c2cc(Cl)ccc2Cl)n1	2µM*	22	x	17%	0.79µM*
CC(NC(=O)C12CC3CC(C)(CC(C)(C3)C1)C2)c1ccncc1 (stereo not given)	-11%	37	3	-2%	19%
COc1cccc(CNC(=O)CCCn2nc(C)n3c(cc4sccc43)c2=O)c1	0%	-6	x	-4%	-34%
Cc1ccc(-c2nn(-c3ccccc3)cc2CNCc2ccccc2)cc1	14µM*	-5	1	-11%	u
COc1cccc(CC(=O)Nc2nc3ccccc3[nH]2)c1	-28%[10 µM]	-8	2	0%	u
CC(C)(C)c1cc(NC(=O)c2c(F)cccc2Cl)n(-c2ccccc2)n1	8%	-13	0	0%	-1%
CCCCC(CC)CN1CN(CC(CC)CCCC)CC(C)(N)C1 (stereo not given)	-3%	x	-1	x	-6%
Cc1ccc2nc(NC(=O)c3ccc4c(c3)OCO4)sc2c1	u	0	0	u	7.9µM*
CCC(C)(C)n1nnnc1C(c1ccccc1F)N1CCN(C(=O)c2ccco2)CC1 (stereo not given)	6%	1	-2	16%	7%
O=C(O)CN1C(=O)/C(=C/c2ccccc2Br)Oc2ccccc21	0%	16	9	2%	2%
N#Cc1cccc(-c2csc(N3CCC(C(N)=O)CC3)n2)c1	x	-9	x	x	x
CN(C)S(=O)(=O)c1ccc(C(=O)Nc2ccc3nc(N4CCOCC4)sc3c2)cc1	x	-7	x	14%	x
CC(=O)N1CCc2cc(S(=O)(=O)Nc3cccc(C(F)(F)F)c3)ccc21	5µM*	-25	1	u	u
Cn1c(/C(C#N)=C/c2cccc(O)c2)nc2ccccc21	-10%	8	0	u	-11%
Cc1noc(C)c1CSCC(=O)N1CCN(c2ccc([N+](=O)[O-])cc2)CC1	u	-16	-1	21µM*	38%
CC(=O)c1ccc(NC(=S)NCCc2ccccn2)cc1	-23%	3	1	u	u
Cc1cc(C(=O)COC(=O)c2ccc[nH]c2=O)c(C)n1-c1ccccc1F	u	-13	1	u	u
NC(=O)C1CCN(C2=C(NS(=O)(=O)c3ccc(Br)cc3)C(=O)c3ccccc3C2=O)CC1	-13%	-1	-32*	-19%	-27%
O=[N+]([O-])c1ccc(C=Nc2ccc(Cl)c([N+](=O)[O-])c2)s1	-24%[10 µM]	-3	-34*	u	u
SMILES	VP16 counter	TSHR antagonist	FBPA coupling cs	ELG1 repair inh	RORg inh
Cc1ccccc1N/N=C/c1c(C)nc2ccccn12	-6%	-6	-1	2%	10µM*
Cc1nn(CCc2n[nH]c(=S)n2C2CCCCC2)c(C)c1Br	u	-4	4	-2%	5.6µM*
O=C(c1ccc(Cl)cc1)N1CCCCC(Sc2nnc(-c3ccc4c(c3)OCO4)o2)C1=O (stereo not given)	u	-12	4	u	1.4µM*
Cn1c(=O)c(C(=O)CCl)c(N)n(Cc2ccccc2)c1=O	u	-4	1	u	2%
COc1ccc(CCNC(=S)Nc2ccc(C)cc2C)cc1	7.1µM*	-2	0	-5%	4µM*
CCOc1ccc(-c2[nH]ncc2-c2ccccc2)c(O)c1	u	4	x	15%	13µM*
NC(=O)c1ccc(NC(=O)COC(=O)CCN2C(=O)c3ccccc3C2=O)cc1	x	10	x	3%	x
COCCn1c(=O)[nH]c2cc(C(=O)N3CCN(c4ccccc4OC)CC3)ccc2c1=O	-4%	-13	1	-13%	-3%
Cc1ccc(-c2nc3ccccn3c2NC(=O)c2ccco2)cc1	12%	-4	1	29%	40µM*
COc1ccc(F)cc1CN1CCN(CC(=O)Nc2ccccc2C(=O)NC2CC2)CC1	x	3	x	10µM*	x
O=C(Oc1ccc(Br)cc1C(=S)N1CCCC1)c1ccccc1F	-4%	-6	0	1%	-1%
O=C(O)c1ccccc1N=Cc1c(O)n(-c2nccs2)c(=O)c2ccccc12	-10%	-8	1	u	13%
Nc1nn2c(C(F)(F)F)cc(=O)[nH]c2c1N=Nc1cccc(F)c1	-16%	3	1	-9%	10µM*
Cc1c(C(=O)NCCC2=CCCCC2)oc2ccc(S(=O)(=O)N3CCOCC3)cc12	-5%	-3	-28	16µM*	32%
COc1cc(CO)c(OC)c([N+](=O)[O-])c1	-7%	9	-1	10%	0%
O=C(CCCn1c(=S)[nH]c2ccc(Br)cc2c1=O)NCc1ccccn1	-29%	-6	0	-2%	u
CN(C)c1cccc2cccc(N(C)C)c12	-6%	0	-35*	-16%	-7%
Cc1ccccc1NC(=S)N1CCN(Cc2ccccc2)CC1	u	35	3	-3%	u
Cc1ccc(CNC(=O)c2ccc(N3CCCC3=O)cc2)cc1	2%	-3	1	u	10%
FC(F)(F)c1cccc(CNC(=S)Nc2ccccc2)c1	-18%[10 µM]	-2	-1	5%	5.6µM*
COc1cc(OC)cc(C(=O)NCCCNC(=O)c2cccnc2)c1	-1%	0	0	4%	-26%
Cc1ccc(Cn2c(O)c(N=NC(=S)Nc3ccccc3F)c3cc(S(=O)(=O)N4CCOCC4)ccc32)cc1	u	-7	0	u	2µM*
COC(=O)c1ccc(-n2cc(-c3ccc(OC)cc3)[nH]c2=S)cc1	u	-6	-3	-5%	3.2µM*
Cc1ccc(NC(=O)c2ccc(N3CCOCC3)c([N+](=O)[O-])c2)cc1S(=O)(=O)N1CCOCC1	u	-34	-3	21µM*	u
